Bioassay records (PubChem)
Insulin prom up = MIN6 insulin promoter up-regulation | MIN6 insulin promoter-GFP reporter, high-content imaging; active compounds read high | z-score at 5 µM | 0.3% of 190,000 active | AID 1625;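 active = z-score above 3 at 5 µM with at least 500 cells counted in the well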
INS promoter inh = TRM-6 insulin promoter activity inhibition; 0.9% of 130,000 active; TRM-6 cells (human fetal islet line), insulin promoter-eGFP reporter, imaging; reporter expression induced with tamoxifen; AID 1273; inhibition, % at 2 µM;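 active = inhibition above the mean plus 3 SD, with well images judged a real hit on visual review, cut at about 60% in these data, passing the limit was not always enough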
L major viab = inhibitors of Leishmania major promastigote growth; Leishmania major promastigotes, resazurin fluorescence viability; inhibition, % at 10 µM; 9% of 200,000 active; AID 1063; in the data active = inhibition above about 50%;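 note: promastigotes grown with compound for 44 hours at 28 °C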
WT yeast gro inh = growth inhibition of WT yeast, mitochondrial fusion screen; mitochondrial fusion phenotypic screen, WT strain; 2.1% of 190,000 active; AID 1362; inhibition, % at 10 µM; in the data active = inhibition above about 58%; tested in S. cerevisiae
Autophagy mod = modulators of autophagy | calls only at 10 µM (by protocol) | AID 463193 | 0.98% of 190,000 active | MEF GFP-LC3 puncta imaging; test concentration mostly 10 µM;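 active = percentage of spot-positive cells more than 3 SD above its plate mean, without a fluorescence outlier flag or 80% toxicity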;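 note: spot-positive cell cutoff set from DMSO-treated cells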
Active calls of the source: *; i = inactive; nt = not tested or not shown; + = active, no number. Hits are enriched below; roughly 11% of the tested compounds scored in any of these assays.

SMILES	Insulin prom up	INS promoter inh	L major viab	WT yeast gro inh	Autophagy mod
Cc1nc2ccc(-c3nc4cc(N)ccc4o3)cc2[nH]1	-0.56	15.4	53.1*	5.4	i
COc1cccc(NC(=O)COC(=O)c2c3c(nc4ccccc24)CCC(C)C3)c1 (stereo unspecified)	-1.34	-8.3	53.9*	-30.8	i
Oc1ccc(NC(=S)N=Nc2c(O)[nH]c3ccccc23)cc1	-2.27	-15.8	1.7	-5.2	i
CCC(=O)c1ccc(OCC(O)CN2CCOCC2)cc1 (stereo unspecified)	-0.24	0.0	-6.2	1.9	i
Cc1cccc(C)c1NC(=S)NCc1ccccc1	0.83	0.0	5.8	3.3	i
CCOC(=O)CSc1nc2sc3c(c2c(=O)[nH]1)CC(C)(CC)OC3 (stereo unspecified)	0.13	20.8	-3.3	18.1	i
CC(=O)c1cn(CCC(C)C)c(=O)[nH]c1=O	0.11	-7.7	-6.9	5.4	i
Cc1c(Cl)cccc1NC(=S)NCCc1ccc(C(F)(F)F)cc1	-0.43	nt	31.1	81.2*	i
CCCOC(=O)c1ccc(NC(=O)CCOc2ccccc2)cc1	0.04	-32.2	30.8	17.4	i
O=S(=O)(NC1c2cccc3cccc(c23)C1N1CCN(CCO)CC1)c1ccccc1 (stereo unspecified)	0.12	-27.3	71.1*	nt	i
O=C(Nc1ccc2nc(-c3cccnc3)[nH]c2c1)C12CC3CC(CC(C3)C1)C2	nt	25.0	77.4*	-13.0	i
CCN1CCN(C(c2cccc(OC)c2OC)c2nnnn2Cc2ccco2)CC1 (stereo unspecified)	nt	-66.7	-1.2	-2.7	i
Cc1ccccc1Nc1scc(-c2ccc(Cl)cc2)[n+]1-c1ccccc1C	-1.33	-14.3	35.1	59.4*	i
COc1ccc(NC(=O)CC2C(=O)N(CCc3ccccc3)C(=S)N2Cc2cccnc2)cc1 (stereo unspecified)	-0.36	-33.3	84.9*	3.1	i
O=C(NCCO)/C(=C/c1ccc2c(c1)OCO2)NC(=O)c1ccc(Br)cc1	0.2	-7.7	-1.9	-11.7	+
CC(C)C(c1nnnn1CC1CCCO1)N1CCN(Cc2ccc3c(c2)OCO3)CC1 (stereo unspecified)	0.53	7.9	83.3*	-11.1	i
CN1Cc2cccc3c2C(Cc2ccccc2S3)C1 (stereo unspecified)	-0.13	-72.4	57.4*	1.2	i
CC1CCN(CC(O)COC2CCC(C(C)(C)C)CC2)CC1 (stereo unspecified)	0.31	-14.3	92.3*	-15.1	i
COc1ccc(C2NC(=S)NC(C)=C2C(=O)c2ccccc2)cc1OC (stereo unspecified)	0.72	nt	3.7	-5.1	i
COc1ccc(OC)c(S(=O)(=O)Nc2cccc(C(C)=O)c2)c1	0.11	25.6	2.8	2.1	i
COc1ccc(Cc2noc(CN3CCC(c4ccncc4)CC3)n2)cc1OC	-1.87	nt	11.9	4.1	i
C[n+]1cn(CC(O)COCc2ccccc2)c2ccccc21 (stereo unspecified)	nt	4.5	-5.7	11.8	i
C/C(=N\Nc1cccc(Cl)c1)c1ccncc1	-0.99	nt	30.7	62.5	i
Clc1ccc2nc(N3CCCCC3)[nH]c2c1	nt	86.7*	21.8	-5.9	i
CCN(CC)S(=O)(=O)c1ccc(C(=O)/C=C/c2ccc(-c3ccc([N+](=O)[O-])cc3)o2)cc1	1.21	nt	nt	nt	nt
SMILES	Insulin prom up	INS promoter inh	L major viab	WT yeast gro inh	Autophagy mod
CCOC(=O)C1CCCN(Cc2cn[nH]c2-c2ccc(F)cc2F)C1 (stereo unspecified)	-0.15	nt	-0.5	-15.0	+
Cn1c(=O)[nH]c(=O)c2c1nc(NC1CCCCC1)n2CC(=O)NC1CCCCC1	-0.11	-16.2	2.5	-5.5	+
O=[N+]([O-])c1ccc(C(=S)N2CCC(Cc3ccccc3)CC2)cc1	-0.66	nt	-5.2	24.1	i
Cc1cccc(NC(=S)NC2CC3CCCC(C2)N3Cc2cccs2)c1C (stereo unspecified)	-0.44	nt	85.2*	7.4	i
COc1cc(/C=N/NC(=O)c2[nH]nc3c2CCc2ccccc2-3)ccc1O	-0.06	41.9	13.9	17.1	i
Cc1ccc(-c2csc3nc4c5ccccc5c(NCCCN(C)C)nn4c(=O)c23)cc1	-0.3	-60.0	100.6*	32.8	+
Cc1ccccc1NC(=S)NCCc1c[nH]c2ccccc12	-0.19	39.5	81.4*	-4.2	i
O=C(CNC(=O)c1ccccc1O)N/N=C/c1cc(Br)ccc1OC(=O)/C=C/c1ccco1	nt	-15.0	68.2*	30.1	i
COc1ccc(OC)c(/C=N/N(C)c2ccccc2)c1	0.54	-132.1	59.8*	26.9	i
CC(C)(C)C(=O)/C(=C/c1ccncc1)n1cncn1	-0.25	nt	100.3*	3.3	i
